PubChem BioAssay (NCATS)
Inconclusive results are not listed. Activity calls are given as the source filed them. Calls come from the whole dose curve; as a rule, active = well fitted curve in the direction sought with a large enough effect; inconclusive = small, poorly fitted or top-dose-only effect, or another doubt; inactive = no such curve, though single readings can be large; an effect the other way counts as inactive or inconclusive.

Assays:
[1] = Cell Viability - H-4-II-E (AID 543);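 note: cells exposed to compound for 40 hours; % is set by controls: 0 for no effect and ±100 for the full control effect; nearly all actives have a fitted effect of over 35% in size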
Summary of the method: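 qHTS, rat hepatoma H-4-II-E, 1500 cells/well; 40 hr compound exposure, 37 °C; CellTiter-Glo ATP luminescence after 20 min RT; AC50 by standard Hill fit.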

[2] = Cell Viability - SH-SY5Y (AID 544); details: SH-SY5Y neuroblastoma cell viability; viability change, negative = cytotoxic: at 92.2 µM (top of the series);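 note: cells exposed to compound for 40 hours; nearly all actives have a fitted effect of over 55% in size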
Summary of the method: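 SH-SY5Y, 1500 cells/well, 5 hr pre-incubation 37 °C; cpd 40 hr 37 °C; CellTiter-Glo 20 min RT; luminescence (ATP) read. qHTS concentration-response, Hill fit → AC50. Tamoxifen, doxorubicin as positive controls.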

[3] = Cell Viability - Renal Proximal Tubule (AID 545);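 note: cells exposed to compound for 40 hours; nearly all actives have a fitted effect of over 40% in size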
Summary of the method: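 Viability taken as intracellular ATP (CellTiter-Glo luminescence) after 40 hr, 37 °C compound treatment of primary proximal tubule cells from rat kidney, 1000 cells/well; Hill-equation fits of qHTS concentration-response data gave AC50.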

[4] = Cell Viability - Mesenchymal (AID 546);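 note: cells exposed to compound for 40 hours before reading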
Summary of the method: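 Human renal mesenchymal cells (glomerulus-derived), 1000 cells/well, 5 hr 37 °C pre-incubation; compound 40 hr, 37 °C; CellTiter-Glo, 20 min RT; luminescence; AC50 via Hill equation.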

[5] = Cellular Toxicity (caspase-3) HepG2 (AID 654);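 note: cells exposed to compound for 16 hours before reading; 0% = DMSO alone and 100% = caspase signal from 100 µM tamoxifen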
Summary of the method: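 Luminescent Caspase-Glo 3/7 readout after 16 hr compound exposure of human hepatocellular carcinoma HepG2 cells at 37 °C; qHTS concentration-response, normalized DMSO = 0%, 100 uM tamoxifen = 100%; AC50 by standard Hill equation.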

[6] = Cellular Toxicity (caspase-3) Jurkat (AID 655); details: Jurkat caspase-3 activation, luminescence; caspase-3 activation: at 92.2 µM (top of the series), DMSO = 0%, tamoxifen = 100%;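 note: cells exposed to compound for 16 h at 37 °C before reading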
Summary of the method: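 Luminescent Caspase-Glo 3/7 read-out (20 min, room temperature) after 16 h compound treatment at 37 C of 5000 Jurkat cells per well. AC50 derived by Hill-equation fitting, scaled between DMSO basal and 100 uM tamoxifen stimulation.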

[7] = Cellular Toxicity (caspase-3) HUV-EC-C (AID 656)
Summary of the method: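 Luminescent Caspase-Glo 3/7 readout after 16 h, 37 °C compound exposure of HUV-EC-C endothelial cells, 1000 per well, complete medium. AC50 derived by Hill fitting, with DMSO as baseline and 100 uM tamoxifen as full activation.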

[8] = Cellular Toxicity (caspase-3) SHSY5Y (AID 657)
Summary of the method: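 Luminescent Caspase-Glo 3/7 read-out, 1 hr room temperature, follows 16 hours of compound treatment of SH-SY5Y cells at 37 °C. Normalization: DMSO basal, 10 uM staurosporine as 100%; AC50 values from Hill-equation concentration-response fits.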

[9] = Cellular Toxicity (caspase-3) BJ (AID 658);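 note: 0% = DMSO basal and 100% = 10 µM staurosporine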
Summary of the method: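 qHTS, BJ fibroblasts, 1000 cells/well; 5 hr preincubation, 16 hr compound, 37 °C; Caspase-Glo 3/7 reagent, 1 hr RT; luminescence. DMSO = 0%, 10 uM staurosporine = 100%. Hill-equation AC50.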

[10] = Cellular Toxicity (caspase-3) MRC-5 (AID 659);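 note: 0% = DMSO basal and 100% = 10 µM staurosporine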
Summary of the method: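 MRC-5 fibroblasts, 1500/well; 16 h cpd, 37 °C; Caspase-Glo 3/7, 1 h RT; lumi read. Norm: DMSO = 0%, 10 uM staurosporine = 100%. Hill-fit AC50 from qHTS conc-response.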

[11] = Cellular Toxicity (caspase-3) Mesangial (AID 660); details: mesangial cells, normalized: DMSO 0%, 100 µM tamoxifen 100%; at 91.7 µM (top of the series);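 note: combined caspase 3 and 7 activity read by Caspase-Glo luminescence; cells exposed to compound for 16 h before the caspase read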
Summary of the method: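 Luminescent Caspase-Glo 3/7 readout (aminoluciferin substrate cleavage, 20 min RT) after 16 h compound exposure at 37 °C of normal human mesangial cells. Signal increase normalized between DMSO basal and 100 uM tamoxifen; Hill-equation AC50.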

[12] = Cellular Toxicity (caspase-3) H-4-II-E (AID 663); details: H-4-II-E rat hepatoma, scaled: DMSO 0%, 100 µM tamoxifen 100%; at 92.2 µM (top of the series);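 note: cells exposed to compound for 16 hr before readout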
Summary of the method: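 H-4-II-E rat hepatoma, 1500 cells/well, 5 hr settle at 37 °C; compound 16 hr, 37 °C, complete medium; Caspase-Glo 3/7, 20 min RT; luminescence. DMSO = 0%, 100 uM tamoxifen = 100%; Hill-equation AC50.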

[13] = Cellular Toxicity (caspase-3) Hek293 (AID 664); details: HEK293 caspase-3 activation, DMSO = 0%, 100 µM tamoxifen = 100%; at 92.2 µM (top of the series);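 note: cells exposed to compound for 16 h at 37 °C before readout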
Summary of the method: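 Luminescent Caspase-Glo 3/7 readout (aminoluciferin release) in HEK293 cells after 16 h compound treatment, 37 °C. Normalization: DMSO = basal, 100 uM tamoxifen = 100% stimulation. Concentration-response fitted with standard Hill equation for AC50.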

[14] = Cellular Toxicity (caspase-3) N2a (AID 665);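 note: compound exposure lasted 16 h at 37 °C before readout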
Summary of the method: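 Luminescent Caspase-Glo 3/7 readout in N2a mouse neuroblastoma cells after 16 h compound exposure at 37 °C. Signal scaled to DMSO (basal) and 10 uM staurosporine (100%). Concentration-response fitted with Hill equation for AC50.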

[15] = Cellular Toxicity (caspase-3) NIH 3T3 (AID 666);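 note: 0% = DMSO basal and 100% = 100 µM tamoxifen stimulation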
Summary of the method: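 NIH 3T3, 1000 cells/well, 5 hr settle then 16 hr compound at 37°C; Caspase-Glo 3/7, 20 min RT, luminescence. DMSO = basal, 100 uM tamoxifen = 100%. Hill-equation AC50, qHTS.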

[16] = Cellular Toxicity (caspase-3) Renal Proximal Tubule (AID 667); details: Potency: caspase-3 activation;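 note: cells exposed to compound for 16 hours at 37 °C before detection; 0% = DMSO basal and 100% = 10 µM staurosporine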
Summary of the method: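 Caspase 3/7 activation measured by luminescent aminoluciferin release in primary rat proximal tubule cells after 16 hr compound exposure at 37 °C. AC50 from Hill-fitted concentration-response, scaled between DMSO and 10 uM staurosporine.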

[17] = target: Cytochrome P450 3A4 (Homo sapiens) (UniProt P08684); assay: qHTS Assay for Inhibitors and Substrates of Cytochrome P450 3A4 (AID 884); note: % is set by controls: 0 for no effect and ±100 for the full control effect; nearly all actives have a fitted effect of over 50% in size
Summary of the method: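 Luminescent readout of luciferin produced by CYP3A4 (20 nM) dealkylation of Luciferin-PPXE, 25 uM (its KM). NADPH-driven reaction ran 60 min at RT after 10 min compound preincubation; data scaled to 57 uM ketoconazole as 100% inhibition.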

[18] = Cell Viability - LYMP2-001 (AID 921);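 note: 0% = DMSO only and full inhibition = tetraoctylammonium bromide control wells; nearly all actives have a fitted effect of over 70% in size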
Summary of the method: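 Cellular ATP loss read by luciferase luminescence after 24 h compound exposure at 37 C in complete medium. LYMP2-001 lymphoblastoid cells, 2500/well; qHTS concentration-response data fitted with Hill equation for AC50.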

[19] = Cellular Toxicity (caspase-3) SK-N-SH (AID 661);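 note: 0% = DMSO basal and 100% = 10 µM staurosporine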
Summary of the method: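 Luminescent Caspase-Glo 3/7 read-out after 16 hr compound exposure of SK-N-SH neuroblastoma cells at 37 °C. Signal increase normalized to DMSO (basal) and 10 uM staurosporine (100%); AC50 from Hill equation fits of qHTS concentration-response data.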

[20] = target: Cytochrome P450 3A4 (Homo sapiens) (UniProt P08684); assay: qHTS Assay for Activators of Cytochrome P450 3A4 (AID 885); note: nearly all actives have a fitted effect of over 65% in size
Summary of the method: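 Human CYP3A4 dealkylates Luciferin-PPXE to luciferin, which luciferase detection converts to light. Substrate was at its KM (25uM), buffer 200mM KPO4, reaction 60 min at RT.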

Chain of Cytochrome P450 3A4 (Homo sapiens) (P08684 whole entry, looked up): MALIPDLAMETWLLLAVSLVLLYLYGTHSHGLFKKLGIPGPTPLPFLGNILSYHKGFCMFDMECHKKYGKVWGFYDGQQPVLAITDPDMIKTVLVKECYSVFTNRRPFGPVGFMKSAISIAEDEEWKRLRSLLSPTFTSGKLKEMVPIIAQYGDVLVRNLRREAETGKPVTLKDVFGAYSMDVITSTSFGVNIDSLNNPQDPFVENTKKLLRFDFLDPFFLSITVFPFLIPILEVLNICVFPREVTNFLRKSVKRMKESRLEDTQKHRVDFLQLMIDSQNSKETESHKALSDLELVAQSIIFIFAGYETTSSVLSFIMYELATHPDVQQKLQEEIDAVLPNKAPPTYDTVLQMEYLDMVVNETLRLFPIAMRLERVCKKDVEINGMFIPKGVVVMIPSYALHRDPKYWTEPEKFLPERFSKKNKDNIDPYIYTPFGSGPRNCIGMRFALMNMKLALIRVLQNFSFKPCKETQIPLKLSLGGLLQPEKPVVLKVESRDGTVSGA

CC(C)C=O
inactive: Potency [1] | Potency [2] | Potency [3] | Potency [4] | Potency [5] | caspase-3 activation [6] 0.00972% | outcome [7] | outcome [8] | outcome [9] | outcome [10] | caspase-3 activation [11] 1.06% | caspase-3 activation [12] 0.472% | caspase-3 activation [13] -1.91% | outcome [14] | outcome [15] | Potency [16] | Potency [17] | Potency [18]

OC1CCCC1
inactive: Potency [1] | Potency [2] | Potency [3] | Potency [4] | Potency [5] | caspase-3 activation [6] 0.809% | outcome [7] | outcome [8] | outcome [9] | outcome [10] | outcome [19] | caspase-3 activation [12] 0.647% | caspase-3 activation [13] -1.06% | outcome [14] | outcome [15] | Potency [16] | Potency [18]

Cc1ccc2nc(-c3ccc(N)cc3)sc2c1S(=O)(=O)O
inactive: Potency [1] | Potency [2] | Potency [3] | Potency [4] | Potency [5] | caspase-3 activation [6] -10.6% | outcome [7] | outcome [8] | outcome [9] | outcome [10] | caspase-3 activation [11] -3.9% | outcome [19] | caspase-3 activation [12] -4.87% | caspase-3 activation [13] -8.94% | outcome [14] | Potency [16] | outcome [20] | Potency [18]

Nc1ccccc1S(=O)(=O)O
inactive: Potency [1] | Potency [2] | Potency [3] | Potency [4] | Potency [5] | caspase-3 activation [6] 1.01% | outcome [7] | outcome [8] | outcome [9] | outcome [10] | caspase-3 activation [11] -0.218% | caspase-3 activation [12] -0.112% | caspase-3 activation [13] 1.83% | outcome [14] | outcome [15] | Potency [16] | Potency [17] | Potency [18]

CC(CCl)OC(C)CCl (stereo not drawn)
inactive: Potency [1] | Potency [2] | Potency [3] | Potency [4] | Potency [5] | caspase-3 activation [6] 1.36% | outcome [7] | outcome [8] | outcome [9] | caspase-3 activation [11] -0.591% | outcome [19] | caspase-3 activation [12] 0.133% | caspase-3 activation [13] 1.69% | outcome [14] | outcome [15] | Potency [16] | Potency [17] | Potency [18]

c1ccc2c(c1)ccc1ncccc12
inactive: Potency [1] | Potency [2] | Potency [3] | Potency [4] | Potency [5] | caspase-3 activation [6] 3.47% | outcome [7] | outcome [8] | outcome [9] | outcome [10] | caspase-3 activation [11] -0.196% | outcome [19] | caspase-3 activation [12] 0.297% | caspase-3 activation [13] 1.59% | outcome [14] | outcome [15] | Potency [16] | Potency [18]

O=C(Cl)c1cccc([N+](=O)[O-])c1
inactive: Potency [1] | Potency [2] | Potency [3] | Potency [4] | Potency [5] | caspase-3 activation [6] 2.23% | outcome [8] | outcome [9] | outcome [10] | caspase-3 activation [11] -1.19% | outcome [19] | caspase-3 activation [12] 3.32% | caspase-3 activation [13] 0.786% | outcome [14] | outcome [15] | Potency [16] | Potency [17] | Potency [18]

Nc1cc(S(=O)(=O)O)ccc1O
inactive: Potency [1] | Potency [2] | Potency [3] | Potency [4] | Potency [5] | caspase-3 activation [6] -0.212% | outcome [7] | outcome [8] | outcome [10] | caspase-3 activation [11] 0.554% | outcome [19] | caspase-3 activation [12] -0.224% | caspase-3 activation [13] -0.175% | outcome [14] | outcome [15] | Potency [16] | Potency [17] | Potency [18]
